# Laboratory results as given in PubChem BioAssay.
# The source made the active and inactive calls.
# How the values were obtained:
# [1] = small molecules captured by biotinylated probe aFSTL3 – biochemical, small-molecule microarray, fluorescence 635/667, stem cell growth factor project, primary screen (AID 1064); settings: higher = more signal;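 further: measures binding of the biotinylated anti-FSTL3 antibody to printed compounds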
# [2] = binders from COS7 lysate, DM2A8 probe, primary screen, torsin A project, cell lysate, small-molecule microarray, fluorescence 635/667 (AID 1065); settings: higher = more signal, COS7 lysate expressing mutant human TOR1A
# [3] = small molecules captured by biotinylated probe aFGF2 – biochemical, small-molecule microarray, fluorescence 635/667, stem cell growth factor project, primary screen (AID 1067); settings: higher = more signal;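 further: measures binding of biotinylated aFGF2 protein to printed compounds on slides; z-score merges feature fluorescence and signal-to-noise across triplicate slides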
# [4] = small molecules captured by biotinylated probe aFGF10 – biochemical, small-molecule microarray, fluorescence 635/667, stem cell growth factor project, primary screen (AID 1071); settings: higher = more signal;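 further: score merges 667 nm spot intensity and signal to noise from triplicate slides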
# [5] = target: Neurogenic locus notch homolog protein 2 (Homo sapiens) (UniProt Q04721); experiment: small molecules binding Notch2 protein – biochemical, small-molecule microarray, 635 nm fluorescence, stem cell growth factors, primary screen (AID 1073); settings: higher = more signal
# [6] = target: Pro-neuregulin-1, membrane-bound isoform (Homo sapiens) (UniProt Q02297); experiment: small molecules binding neuregulin-1 protein – biochemical, small-molecule microarray, fluorescence 635/667, psychiatric disease protein project, primary screen (AID 1075); settings: NRG1 binding, 635 nm fluorescence, higher = more signal;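 further: score combines 667 nm spot fluorescence with signal to noise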
# [7] = test system: Neuregulin-1 EGF-like domain; experiment: small molecules binding NRG1 EGF domain – biochemical, small-molecule microarray, 635 nm fluorescence, primary screen (AID 1081); settings: higher = more signal;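 further: binding of the protein to compounds printed on small-molecule microarray slides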
# [8] = FRG1 expression reporter modulators in myotubes – cell-based, C2C12 myotubes, firefly/Renilla luciferase, luminescence, FRG1 inhibition for FSHD, primary screen (AID 1084); settings: FRG1 promoter luciferase, higher = more signal, called active from +8 up or from −8 down
# [9] = small molecules captured by biotinylated probe aFST – biochemical, small-molecule microarray, fluorescence 635/667, stem cell growth factor project, primary screen (AID 1086); settings: higher = more signal;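 further: score merges 667 nm fluorescence with signal-to-noise of each printed compound spot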
# [10] = binders of probe aHhip on microarray, primary screen, stem cell growth factor project, biochemical, small-molecule microarray, fluorescence 635/667 (AID 1087); settings: higher = more signal;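 further: score merges spot fluorescence at 667nm with spot signal to noise ratio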
# [11] = test system: PRMT1 (protein arginine N-methyltransferase 1); experiment: small molecules binding arginine methyltransferase PRMT1 – biochemical, small-molecule microarray, 635 nm fluorescence, primary screen (AID 1088); settings: higher = more signal;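 further: binding of Prmt1 protein to compounds spotted on small-molecule microarray slides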
# [12] = growth effects on S. cerevisiae YJM789 – YJM789 clinical isolate, OD600, 24 h, basal, primary screen (AID 1089); settings: higher = more signal, called active from +8 up or from −8 down;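 further: growth of clinical yeast isolate S. cerevisiae YJM 789 seeded 1000 cells per well; test concentration not given here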
# [13] = S. pombe growth modifiers, basal conditions – strain 972, OD600, 24 h, no modulator, primary screen (AID 1090);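 further: basal condition with compound alone and no growth modifier present; test concentration not given here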; settings: S. pombe 972 growth, higher = more signal, called active from +8 up or from −8 down
# [14] = budding yeast growth modifiers under rapamycin – strain BY4716, OD600, 96 h, primary screen (AID 1091); further: test concentration not given here; settings: S. cerevisiae BY4716 + rapamycin, higher = more signal, called active from +8 up or from −8 down
# [15] = target: Torsin-1A-interacting protein 2 (Homo sapiens) (UniProt Q8NFQ8); experiment: small molecules binding lysate-expressed LULL1 – cell lysate, human LULL1 lysate, 635/667 nm fluorescence, primary screen (AID 1092); settings: small-molecule microarray, hLULL1 lysate binding, 635 nm fluorescence; higher = more signal;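 further: probe is lysate of COS7 cells overexpressing human LULL1; score merges per-feature 667 nm fluorescence with signal-to-noise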
# [16] = optical density change of DRC41 E. coli – strain DRC41, OD650, 24 h, E. coli filamentation project, primary screen (AID 1093);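 further: MC1000 strain lacking acrAB efflux and sulA so SOS filamentation is blocked; test concentration not given here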; settings: E. coli DRC41 growth, higher = more signal, called active from +8 up or from −8 down
# [17] = probe aLefty2 binding to arrayed compounds – biochemical, biotinylated probe, 635/667 nm fluorescence, primary screen (AID 1094); settings: small-molecule microarray, higher = more signal;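 further: score merges spot fluorescence near 667 nm with spot signal-to-noise ratio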
# [18] = test system: Noggin (protein binding on small-molecule microarray); experiment: small molecules binding Noggin protein – biochemical, 635/667 nm fluorescence, primary screen (AID 1095); settings: 635 nm fluorescence, higher = more signal;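 further: score merges 667 nm feature fluorescence with signal to noise over triplicate slides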
# [19] = target: Neurogenic locus notch homolog protein 3 (Homo sapiens) (UniProt Q9UM47); experiment: small molecules binding NOTCH3 protein – biochemical, 635/667 nm fluorescence, primary screen (AID 1096); settings: small-molecule microarray, 635 nm fluorescence, higher = more signal
# [20] = probe aEGFR binding to arrayed compounds – biochemical, biotinylated probe, 635/667 nm fluorescence, primary screen (AID 1097); settings: small-molecule microarray, higher = more signal;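 further: probe is a biotinylated anti-EGFR antibody binding compounds printed on slides; score combines fluorescence near 667 nm and signal to noise of each spot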
# Sequence of Pro-neuregulin-1, membrane-bound isoform (Homo sapiens) (Q02297 whole entry, looked up, the tested form may be a part, canonical isoform): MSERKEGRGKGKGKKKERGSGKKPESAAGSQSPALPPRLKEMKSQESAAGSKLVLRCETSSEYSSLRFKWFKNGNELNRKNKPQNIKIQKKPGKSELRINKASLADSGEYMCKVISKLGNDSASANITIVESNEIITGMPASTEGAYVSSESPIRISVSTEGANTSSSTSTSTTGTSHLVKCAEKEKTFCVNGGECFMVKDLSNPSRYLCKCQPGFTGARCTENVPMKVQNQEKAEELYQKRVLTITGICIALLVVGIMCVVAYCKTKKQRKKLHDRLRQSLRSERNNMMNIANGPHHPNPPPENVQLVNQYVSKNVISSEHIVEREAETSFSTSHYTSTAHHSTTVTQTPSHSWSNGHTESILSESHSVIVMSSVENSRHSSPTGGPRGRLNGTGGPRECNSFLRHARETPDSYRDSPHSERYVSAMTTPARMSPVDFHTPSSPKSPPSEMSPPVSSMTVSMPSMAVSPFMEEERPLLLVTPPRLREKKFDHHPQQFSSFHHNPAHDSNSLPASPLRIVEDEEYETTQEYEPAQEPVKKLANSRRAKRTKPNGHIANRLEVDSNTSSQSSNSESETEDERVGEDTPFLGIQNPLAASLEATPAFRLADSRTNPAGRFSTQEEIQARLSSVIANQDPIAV
# Sequence of Torsin-1A-interacting protein 2 (Homo sapiens) (Q8NFQ8 whole entry, looked up): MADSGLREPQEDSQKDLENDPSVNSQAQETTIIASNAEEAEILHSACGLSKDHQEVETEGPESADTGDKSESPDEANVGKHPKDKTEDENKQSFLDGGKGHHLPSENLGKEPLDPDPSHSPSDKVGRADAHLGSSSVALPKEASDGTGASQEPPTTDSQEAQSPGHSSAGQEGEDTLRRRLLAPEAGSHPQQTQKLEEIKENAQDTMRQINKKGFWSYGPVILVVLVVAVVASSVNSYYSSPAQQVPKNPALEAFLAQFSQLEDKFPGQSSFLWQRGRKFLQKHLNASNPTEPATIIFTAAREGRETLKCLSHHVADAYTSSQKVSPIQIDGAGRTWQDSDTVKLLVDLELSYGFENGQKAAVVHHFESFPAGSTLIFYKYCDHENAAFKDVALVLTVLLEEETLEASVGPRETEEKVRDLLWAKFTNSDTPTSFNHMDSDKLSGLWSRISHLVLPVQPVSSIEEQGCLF
# Sequence of Neurogenic locus notch homolog protein 3 (Homo sapiens) (Q9UM47 whole entry, looked up): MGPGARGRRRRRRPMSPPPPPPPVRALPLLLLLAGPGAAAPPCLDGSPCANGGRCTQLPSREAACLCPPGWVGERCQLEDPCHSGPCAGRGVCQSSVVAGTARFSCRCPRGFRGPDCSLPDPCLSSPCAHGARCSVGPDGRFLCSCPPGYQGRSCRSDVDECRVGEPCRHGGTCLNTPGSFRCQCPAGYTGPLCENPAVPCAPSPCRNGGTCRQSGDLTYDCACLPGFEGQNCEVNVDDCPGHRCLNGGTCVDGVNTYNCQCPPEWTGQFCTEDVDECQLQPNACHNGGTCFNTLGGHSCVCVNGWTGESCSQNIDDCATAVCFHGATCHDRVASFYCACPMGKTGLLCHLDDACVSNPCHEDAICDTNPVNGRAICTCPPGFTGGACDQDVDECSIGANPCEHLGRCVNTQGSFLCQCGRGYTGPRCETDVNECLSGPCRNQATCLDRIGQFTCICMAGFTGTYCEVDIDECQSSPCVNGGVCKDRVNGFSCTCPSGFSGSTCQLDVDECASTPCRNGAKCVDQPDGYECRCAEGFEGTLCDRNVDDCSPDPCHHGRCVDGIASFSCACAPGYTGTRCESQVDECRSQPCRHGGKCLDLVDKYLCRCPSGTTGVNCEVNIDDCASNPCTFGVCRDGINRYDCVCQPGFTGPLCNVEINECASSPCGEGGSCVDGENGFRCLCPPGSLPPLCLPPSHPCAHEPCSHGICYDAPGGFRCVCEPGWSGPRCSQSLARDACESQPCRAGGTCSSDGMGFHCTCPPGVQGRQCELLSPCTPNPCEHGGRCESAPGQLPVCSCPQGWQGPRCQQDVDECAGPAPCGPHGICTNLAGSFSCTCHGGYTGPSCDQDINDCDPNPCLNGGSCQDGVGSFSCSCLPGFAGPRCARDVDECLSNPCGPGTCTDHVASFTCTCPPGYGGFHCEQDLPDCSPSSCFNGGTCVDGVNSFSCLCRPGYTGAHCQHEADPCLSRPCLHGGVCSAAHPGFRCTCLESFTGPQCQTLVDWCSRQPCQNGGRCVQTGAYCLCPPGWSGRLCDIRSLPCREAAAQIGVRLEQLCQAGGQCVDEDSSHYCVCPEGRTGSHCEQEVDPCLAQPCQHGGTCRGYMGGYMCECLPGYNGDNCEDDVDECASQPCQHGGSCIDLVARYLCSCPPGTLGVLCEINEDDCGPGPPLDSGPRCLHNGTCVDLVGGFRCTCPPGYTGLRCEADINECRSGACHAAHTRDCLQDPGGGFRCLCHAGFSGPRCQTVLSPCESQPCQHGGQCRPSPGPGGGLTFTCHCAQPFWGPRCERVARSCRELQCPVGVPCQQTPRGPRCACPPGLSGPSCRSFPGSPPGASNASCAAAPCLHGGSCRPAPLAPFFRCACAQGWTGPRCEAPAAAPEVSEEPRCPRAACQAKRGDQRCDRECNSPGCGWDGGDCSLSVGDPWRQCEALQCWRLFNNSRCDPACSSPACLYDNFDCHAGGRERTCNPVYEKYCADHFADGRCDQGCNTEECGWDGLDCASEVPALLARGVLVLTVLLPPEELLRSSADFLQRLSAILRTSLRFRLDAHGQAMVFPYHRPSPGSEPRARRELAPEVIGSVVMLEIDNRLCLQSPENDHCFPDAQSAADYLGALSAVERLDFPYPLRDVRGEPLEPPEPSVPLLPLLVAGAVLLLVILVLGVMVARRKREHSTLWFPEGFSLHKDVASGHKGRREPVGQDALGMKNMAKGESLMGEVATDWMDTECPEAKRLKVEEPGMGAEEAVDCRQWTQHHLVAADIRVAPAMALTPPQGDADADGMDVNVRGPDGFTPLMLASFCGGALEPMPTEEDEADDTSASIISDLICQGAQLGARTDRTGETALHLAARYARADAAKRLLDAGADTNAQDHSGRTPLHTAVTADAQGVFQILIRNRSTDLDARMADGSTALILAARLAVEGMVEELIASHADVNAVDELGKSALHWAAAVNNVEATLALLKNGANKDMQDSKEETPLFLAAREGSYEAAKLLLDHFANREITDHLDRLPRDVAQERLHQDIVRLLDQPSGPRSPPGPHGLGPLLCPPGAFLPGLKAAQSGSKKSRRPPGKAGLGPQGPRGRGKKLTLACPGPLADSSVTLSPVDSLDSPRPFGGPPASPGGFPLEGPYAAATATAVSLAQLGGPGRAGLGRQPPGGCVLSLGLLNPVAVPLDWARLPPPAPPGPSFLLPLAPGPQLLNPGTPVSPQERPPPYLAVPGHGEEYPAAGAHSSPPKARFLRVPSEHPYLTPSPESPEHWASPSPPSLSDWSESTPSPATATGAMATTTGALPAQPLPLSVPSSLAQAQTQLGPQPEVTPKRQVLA
SMILES,composite z-score [1],composite z-score [2],composite z-score [3],composite z-score [4],composite z-score [5],composite z-score [6],composite z-score [7],z-score [8],composite z-score [9],composite z-score [10],composite z-score [11],z-score [12],z-score [13],z-score [14],composite z-score [15],z-score [16],composite z-score [17],composite z-score [18],composite z-score [19],composite z-score [20]
COc1ccc([Si](C)(C)[C@@H]2[C@@H](CCn3cc(CCO)nn3)O[C@]3(C(=O)N(Cc4ccc(N5C(=O)c6cccc7cccc5c67)cc4)c4ccccc43)[C@H]2C)cc1,-0.279,0.749,-0.0656,-0.0139,0.142,1.26,0.742,-3.48 (inactive),0.299,0.154,1.51,0.0277 (inactive),0.858 (inactive),12.7 (active),0.986,2.61 (inactive),-0.0564,0.376,0.802,-0.0138
CC(C)C(CO)N1C(=O)[C@@H]2[C@H]3C(=O)OCC=C[C@H]3OC23C=CCN(Cc2ccccc2)C(=O)[C@@H]13 (stereo not given in full),-0.302,-0.438,-0.116,-0.307,-0.834,-0.72,-0.386,-0.699 (inactive),-0.361,-0.0994,-0.462,-0.899 (inactive),-0.742 (inactive),-1.06 (inactive),-1.04,2.08 (inactive),-0.238,-0.282,-0.316,-0.287
CC(C)C(=C=CC[C@H](O)c1ccc(OCCO)cc1)C[C@H](O)COCc1ccccc1,-0.254,1.75,-0.128,0.411,-0.438,0.639,1.09,-1.37 (inactive),-0.0173,-0.0994,1.23,1.09 (inactive),-2.45 (inactive),-0.668 (inactive),1.76,0.775 (inactive),-0.119,1.51,0.229,-0.166
CCN(CC)c1ccc(N2CC=CC34O[C@@H]5C=CCOC(=O)[C@@H]5[C@H]3C(=O)N(C(CO)C(C)C)[C@@H]4C2=O)cc1 (stereo not given in full),0.277,-0.866,-0.134,-0.241,-0.835,-0.367,-0.805,0.232 (inactive),-0.609,-0.134,-0.755,1.01 (inactive),-0.635 (inactive),1.07 (inactive),-0.952,1.59 (inactive),-0.138,-0.544,-1.02,-0.253
CC(C)C[C@@H]1NC(=O)[C@@]23C(=O)N[C@@H](Cc4ccccc4)C2[C@H](C)[C@@]2(C)O[C@H]2C3/C=C/C/C=C\CNC(=O)[C@H](Cc2ccccc2)NC1=O (stereo not given in full),-0.215,-0.215,-0.101,-0.0045,0.245,0.974,0.897,0.259 (inactive),0.0017,0.03,0.911,-0.664 (inactive),-19.9 (active),-0.602 (inactive),0.574,2.08 (inactive),-0.202,0.404,0.414,-0.0671
Cc1ccc(N2C(=O)c3ccccc3[C@](C)(C(=O)NC3CC3)[C@@H]2c2ccc(CO)cc2)nc1,0.879,-0.241,-0.0948,-0.325,-0.344,-0.474,-0.0515,0.843 (inactive),0.406,-0.0047,-0.349,0.0474 (inactive),-0.981 (inactive),-0.69 (inactive),0.244,0.949 (inactive),0.149,0.381,-0.591,-0.0564
C#CCN1C(C(=O)OCC)OC[C@H]1c1ccccc1 (stereo not given in full),-0.551,2.59,-0.128,0.389,0.678,0.0354,-0.143,-1.77 (inactive),-0.0006,-0.492,0.52,-1.51 (inactive),-2.08 (inactive),-1.95 (inactive),3.77,1.92 (inactive),-0.205,0.671,0.804,-0.109
COC(=O)C(CC#Cc1ccc2c(c1)[C@]1(C(=O)N2)[C@H](c2ccccc2OCCO)N2[C@H](c3ccccc3)[C@H](c3ccccc3)OC(=O)[C@H]2[C@@H]1C(=O)N1CCCCCCC1)C(=O)OC,4,2.62,0.984,1.28,1.54,2.17,0.982,0.62 (inactive),3.71,2.52,1.53,0.349 (inactive),0.958 (inactive),1.06 (inactive),4.89,1.83 (inactive),1.93,2.02,1.09,1.44
COCCOC(=O)N1C(=O)[C@@]2(c3cc(C#CCNC(N)=O)ccc31)[C@H](c1ccccc1OCCO)N1[C@H](c3ccccc3)[C@H](c3ccccc3)OC(=O)[C@H]1[C@@H]2C(=O)Nc1nc2ccccc2s1,0.171,1.05,-0.0893,0.158,0.931,0.582,0.627,1.18 (inactive),0.986,0.0623,1.28,0.314 (inactive),-0.364 (inactive),1.99 (inactive),1.58,2.67 (inactive),0.136,0.345,0.799,-0.0732
COCCCN1C(=O)[C@@]2(Cc3ccccc31)c1ccccc1C(=O)N(Cc1ccccc1Cl)[C@H]2c1ccc(CO)cc1,0.218,-0.272,-0.201,-0.273,-0.773,-0.592,-0.983,0.448 (inactive),0.009,0.0274,0.952,-0.403 (inactive),-1.49 (inactive),-1.46 (inactive),1.22,2.9 (inactive),-0.226,-1.07,-0.435,-0.0304
